Hits are enriched below; roughly 19% of the tested compounds scored in any of these assays.
DT40 TDP1 CPT: qHTS for Inhibitors of human tyrosyl-DNA phosphodiesterase 1 (TDP1): qHTS in cells in presence of CPT | Potency, µM (titrated, usually from 46.2 µM), without a hit: at the top dose activity change, negative = growth inhibition, hits mostly inhibitors | AID 686979, 2013 | actives 12% (n = 420,000) | chicken DT40 Tdp1-/-;hTDP1 cells + 20 nM CPT, ATP luminescence, 48 h; further: potency means the concentration at half of the fitted maximal effect; nearly all actives have a fitted effect of over 55% in size
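Cell growth measured by CellTiter-Glo luminescence after a minimum 48 h, 37 C compound exposure with 20 nM CPT in Tdp1-knockout DT40 cells stably expressing hTDP1, seeded 400/well; qHTS titration format.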
IL1B secr inh: qHTS for Inhibitors of Inflammasome Signaling: IL-1-beta AlphaLISA Primary Screen; THP-1 LPS/ATP IL-1B secretion, AlphaLISA, 16 h; stronger effect = lower value; activity change, % at 57.5 µM; actives 4.7% (n = 360,000); in the data active means activity change below about -50%; inconclusive means mostly about -30% to -49%
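THP-1 cells pretreated 1 hr with compounds (up to 57.5 uM final), then stimulated with LPS (250 ng/mL final) plus ATP (1.25 mM final); secreted IL-1B measured by AlphaLISA after 16 hr, decreased signal indicating inhibition.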
TDP1 cell noCPT: qHTS for Inhibitors of human tyrosyl-DNA phosphodiesterase 1 (TDP1): qHTS in cells in absence of CPT | actives 15% (n = 420,000) | AID 686978, 2013 | Potency, µM (titrated, usually from 46.2 µM), inactives show at the top dose activity change, negative = growth inhibition, actives largely listed as inhibitors | DT40 Tdp1-/- hTDP1 cells, no CPT, ATP luminescence, 48 h; further: potency means the concentration at half of the fitted maximal effect; nearly all actives have a fitted effect of over 55% in size
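No-CPT arm: Tdp1-/-;hTDP1 DT40 cells (400/well) plus compounds, incubated ≥48 hr at 37 °C. Readout CellTiter-Glo luminescence.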
HT1080 IDH1KD tx: qHTS for induction of synthetic lethality in tumor cells producing 2HG: qHTS for the HT-1080-IDH1KD cell line; HT-1080 IDH1 knockdown viability, ATP luminescence, 48 h; Potency, µM (top dose mostly 46.1 µM), inactives show at the top dose activity, negative = toxicity, actives largely listed as cytotoxic; actives 2% (n = 360,000); AID 686971, 2013;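 further: potency means the concentration at half of the fitted maximal effect; 0% = DMSO wells and -100% = cell-free medium wells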
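Knockdown cells (IDH1KD HT-1080) received compounds 2 h after plating at 750 cells/well and were kept 48 h at 37 °C in 5% FBS RPMI. A CellTiter-Glo luminescence read gave % activity for curve fitting.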
HT1080-NT tox: qHTS for induction of synthetic lethality in tumor cells producing 2HG: qHTS for the HT-1080-NT fibrosarcoma cell line | HT-1080-NT fibrosarcoma viability, CellTiter-Glo ATP luminescence, 48 h | Potency, µM (titrated, usually from 46.1 µM), without a hit: at the top dose activity, negative = less viability, actives largely listed as cytotoxic | actives 1.6% (n = 360,000) | AID 686970, 2013;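 further: NT is the 2HG producing partner of a matched IDH1 knockdown line; potency means the concentration at half of the fitted maximal effect; 0% = DMSO-treated cells and -100% = media-only wells without cells; nearly all actives have a fitted effect of over 55% in size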
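Toxicity toward the 2HG-producing NT line was scored as %Activity, normalised to DMSO and no-cell wells, from CellTiter-Glo luminescence after 48 hours' treatment.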
Starred values were filed as active, the others as inactive; ? = inconclusive; . = no result given; [ ] = another dose, or the depositor's remark. Unless noted, the call rests on the fitted dose curve; in most records, active means well fitted curve in the direction sought with a large enough effect; inconclusive means small, poorly fitted or top-dose-only effect, or another doubt; inactive means no such curve, though single readings can be large; an effect the other way counts as inactive or inconclusive. Unless noted, on the % scale 0 is the no-effect control and ±100 the full control effect.

SMILES	DT40 TDP1 CPT	IL1B secr inh	TDP1 cell noCPT	HT1080 IDH1KD tx	HT1080-NT tox
O=C(O)Cc1ccc(NC(=O)c2ccc(Cl)c(Cl)c2)cc1	26%	1	-17%	2%	-8%
CN(C)c1ccc(-c2nc(N(C)Cc3ccco3)c3ccccc3n2)cc1	29µM*	.	16µM*	.	.
CCc1ccc(CCC(=O)Nc2nnc(CC)s2)o1	-25%	-2	-7%	5%	0%
COc1ccc(C)cc1-n1c(SCC(=O)Nc2cc(C)on2)nc2sc(C)c(C)c2c1=O	12µM*	-10	8.2µM*	-16%	-1%
CSCCNC(=O)c1ccc(OC2CCN(S(=O)(=O)N(C)C)CC2)cc1	-12%	-11	2%	-6%	5%
CCN(CC)CCN(C(=O)c1ccc2ccccc2c1)c1nc2ccc(F)cc2s1	-27%	17	-4%	-3%	-7%
Cc1cc(C)cc(NC(=O)CCn2c(=O)c3cccn3c3ccccc32)c1	5.8µM*	20	8.2µM*	?	-18%
CCCCCCC(=O)N(O)C1CC(=O)N(c2ccc(F)cc2)C1=O (centres undefined)	1.6µM*	-88*	2.9µM*	?	16µM*
COc1ccccc1NC(=O)c1nc(S(=O)(=O)Cc2ccccc2)ncc1Cl	1.3µM*	-102*	1.6µM*	3.7µM*	12µM*
CC1CCCC(NC(=S)NC(=O)c2ccccc2Br)C1C (centres undefined)	?	27	?	4%	0%
CNC(=S)Nc1cc(OC)ccc1OC	-15%	-2	-16%	0%	0%
CC1(C)Cc2c(c(N3CCOCC3)nc3snc(NC(=O)c4ccccc4)c23)CO1	-14%	-11	-15%	7%	-1%
Cc1ccc(C(=O)NCC(=O)N2CCN(c3ccccc3)CC2)cc1	7%	-15	6%	-1%	7%
Cc1ccc(Cl)cc1N1CCN(S(=O)(=O)c2ccc(-c3cnc(C4CC4)o3)cc2)CC1	?	.	13µM*	.	.
CC(NC(=O)CSC1=NCCS1)c1ccccc1 (centres undefined)	8%	-55*	-3%	6%	1%
CCCn1cnc2c(SCc3ccc(Cl)cc3)nc(N)nc21	?	-63*	?	1%	-14%
CCOC(=O)Cc1csc(NC(=O)CSc2nnc(-c3ccc(NS(=O)(=O)CC)cc3)o2)n1	-28%	6	-6%	8%	0%
COc1ccccc1NC(=O)CN1CCN(CC(=O)Nc2ccc(S(N)(=O)=O)cc2)CC1	?	17	13µM*	-8%	8%
O=C(NCc1ccccc1F)c1ccc(CN2CC(=O)N3CCCCC3C2=O)cc1 (centres undefined)	-7%	.	-6%	.	.
COc1cccc(-c2nnc3n(Cc4ccc(C)cc4)c(=O)c4ccccc4n23)c1O	?	.	26µM*	.	.
CCN(C(=O)C(C)Sc1ccc(S(=O)(=O)N2CCOCC2)cn1)c1ccccc1 (centres undefined)	?	-13	18µM*	-4%	10%
CN(C)C(=O)c1ccc(N/C=C(\C=O)c2nc3ccccc3o2)cc1	-4%	57	30%	0%	2%
COc1ccc(-c2cc(C(F)(F)F)n3nc(C(=O)N4CCCCC4)cc3n2)cc1	16µM*	-53*	23µM*	-1%	-3%
COc1ccc(OC(C)c2nnc(N)s2)cc1 (centres undefined)	-8%	-11	0%	-4%	-8%
CCOc1ccccc1CNC(=O)CCCn1c(=O)c2cccn2c2ccc(F)cc21	?	.	12µM*	.	.
SMILES	DT40 TDP1 CPT	IL1B secr inh	TDP1 cell noCPT	HT1080 IDH1KD tx	HT1080-NT tox
COc1ccc(CNC(=O)CCc2c(C)nn(-c3ccc(N4CCCC4)nn3)c2C)c(OC)c1	0%	.	-12%	.	.
Cc1nc(S(=O)(=O)N2CCN(c3ccc(Cl)cc3)CC2)cn1C	-23%	.	-12%	.	.
COc1ccccc1NC(=O)COC(=O)c1ccc(N2CCCC2=O)cc1	-7%	-1	-7%	-3%	0%
N#CCC(=O)Nc1ccc(C(=O)OCC(=O)NC2CCCc3ccccc32)cc1 (centres undefined)	-10%	5	-3%	10%	13%
CSc1ccc(CNC(=O)C2(C)CCCN2CC(C)C)cc1 (centres undefined)	18µM*	10	16µM*	12%	-2%
CC(c1ccco1)N(C(=O)c1cc(Cl)cc(Cl)c1)c1ccccn1 (centres undefined)	9.2µM*	-19	8.2µM*	-3%	-9%
COc1ccc(/C=N/NC(=O)c2csc(-n3nc(C)cc3C(F)(F)F)n2)cc1	?	-16	21µM*	1%	-8%
CCc1ccc(NC(=O)CSc2nncn2-c2cccnc2)cc1	27%	-4	-14%	3%	6%
CCOC(=O)c1c(N)sc(N)c1C(=O)OCC	4.6µM*	-71*	5.2µM*	-3%	5%
O=c1[nH]c2cc([N+](=O)[O-])ccc2c2ccc([N+](=O)[O-])cc12	9.2µM*	7	15µM*	18%	16%
